Assay outcomes deposited in PubChem by Sanford-Burnham Center for Chemical Genomics.
The list is not random: actives were taken first. Their share in the collection is about 1.5%.
NPR2 activator – human GC-B receptor activators, primary screen, HEK293 GC-B cells, cGMP TR-FRET, EC30 CNP; 0% at EC30 CNP, 100% saturating CNP; activation, % at 10 µM; Atrial natriuretic peptide receptor 2 (Homo sapiens), P20594; hit rate 0.11% among 370,000;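 active = activation at 10 µM reaching about 35% in either raw or pattern-adjusted values, limit read from the data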
NPR1 activator – GC-A stimulated cGMP production enhancers – HEK293 GC-A cells, cGMP TR-FRET, EC30 ANP, primary screen. hit rate 0.14% among 370,000. AID 1671463, 2021. 0% at EC30 ANP, 100% saturating ANP. Atrial natriuretic peptide receptor 1 (Homo sapiens), P16066. activation, % at 10 µM; in the data active = activation above about 40%
Neddylation inh – inhibitors of cullin neddylation, primary screen, biochemical, TR-FRET, uHTS, NAE and Ubc12; inhibition, % at 25 µM; hit rate 0.58% among 360,000; in the data active = inhibition above about 36%
Target sequence (P61081 whole entry, looked up): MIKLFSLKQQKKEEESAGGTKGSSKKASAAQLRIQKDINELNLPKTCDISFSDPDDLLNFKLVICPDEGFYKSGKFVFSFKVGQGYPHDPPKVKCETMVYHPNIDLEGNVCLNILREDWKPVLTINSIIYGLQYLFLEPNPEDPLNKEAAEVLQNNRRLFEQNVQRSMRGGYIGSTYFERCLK
Target sequence (Q13564 whole entry, looked up): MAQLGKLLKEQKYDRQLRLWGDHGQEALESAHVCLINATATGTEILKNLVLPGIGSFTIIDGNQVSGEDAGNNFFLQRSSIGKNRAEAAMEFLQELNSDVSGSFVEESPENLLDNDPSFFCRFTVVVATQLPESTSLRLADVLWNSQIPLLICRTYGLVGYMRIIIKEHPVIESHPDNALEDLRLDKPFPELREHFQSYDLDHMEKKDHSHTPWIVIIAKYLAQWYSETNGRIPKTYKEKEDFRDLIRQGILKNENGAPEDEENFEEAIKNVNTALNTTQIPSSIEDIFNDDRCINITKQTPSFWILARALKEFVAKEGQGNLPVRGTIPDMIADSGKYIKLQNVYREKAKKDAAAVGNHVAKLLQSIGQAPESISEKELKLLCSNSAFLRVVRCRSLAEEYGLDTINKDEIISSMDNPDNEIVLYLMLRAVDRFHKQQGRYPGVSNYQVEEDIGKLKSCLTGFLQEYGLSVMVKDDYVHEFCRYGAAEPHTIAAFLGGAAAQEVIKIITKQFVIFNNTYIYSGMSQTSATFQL
NadD inh – inhibitors of S. aureus NadD, primary screen, biochemical, colorimetric, uHTS. Nicotinate-nucleotide adenylyltransferase NadD (Staphylococcus aureus N315). inhibition, % at 20 µM. purified NadD enzyme, colorimetric absorbance read-out. hit rate 0.78% among 360,000; in the data active = inhibition above about 26%
NadD conf – inhibitors of S. aureus NadD, confirmation, biochemical, colorimetric, single concentration. shares compounds with NadD inh. purified S. aureus NadD, colorimetric enzyme assay. inhibition, % at 20 µM. hit rate 13% among 2,000. AID 624309, 2012; in the data active = inhibition mostly above about 42%, no sharp cut-off; inactive = mostly below about 42%
* hit, by the source's call; i = inactive; / = no result shown.

SMILES | NPR2 activator | NPR1 activator | Neddylation inh | NadD inh | NadD conf
Cc1cc(C)c2nc(NNC(=O)c3ccc(S(=O)(=O)N4CCc5ccccc5C4)cc3)sc2c1 | -1.0 | 2.4 | 13.6 | 60.4* | 61.2*
COc1ccc(C2CC(c3cccs3)=NN2C(=O)CSc2nc3c(cnn3-c3ccccc3)c(=O)[nH]2)cc1 (configuration not stated) | -2.8 | 0.8 | / | 40.3* | 7.3
COc1ccc(/C=C/C(=O)OCC(=O)Nc2nnc(-c3ccccc3)o2)c(OC)c1 | 0.0 | -2.7 | -2.3 | 8.5 | /
O=C(Nc1ccc(S(=O)(=O)Nc2nccs2)cc1)c1cccc(N2C(=O)c3ccccc3C2=O)c1 | -4.8 | -3.7 | -39.9 | 39.3* | 58.4*
Cc1ccc(Oc2nc3ccccn3c(=O)c2/C=C(\C#N)C(=O)NC2CCS(=O)(=O)C2)c(C)c1 (configuration not stated) | 5.1 | 1.6 | / | 6.6 | /
CC(C)c1nnc(NC(=O)CCS(=O)(=O)c2nc(-c3cccs3)cc(C(F)(F)F)n2)s1 | 7.9 | 13.5 | -82.3 | 4.2 | /
CC(C)(C)c1ccc(NC(=O)c2ccc3c(c2)S(=O)(=O)c2ccccc2C3=O)cc1 | 5.7 | -1.9 | -0.2 | 27.9* | 9.1
Cc1ccc(-c2csc(NC(=O)CSc3nnc4c(n3)[nH]c3ccccc34)n2)cc1 | -3.3 | -0.1 | 15.6 | 58.4* | 17.6
CCCCCCCCN1C(=O)[C@@H](CC(=O)NCc2cccc(C(F)(F)F)c2)C[C@@]2(C(=O)OC)C1=C[C@H](C(C)C)O[C@@H]2C1CC1 | -1.5 | -0.2 | / | / | /
COc1cc(/C=C(\C#N)c2nc(-c3cc4ccccc4oc3=O)cs2)ccc1O | 1.9 | 9.0 | 0.4 | 49.7* | -6.5
CC(C)C[C@@H](CN)NC(=O)c1nc[nH]c1C(=O)N[C@@H](Cc1c[nH]c2ccccc12)C(=O)CNC[C@H](C)NC(=O)c1nc[nH]c1C(=O)N[C@@H](C)C(=O)O | 1.0 | 1.1 | -10.3 | 17.0 | /
O=C(Nc1ccc2oc(-c3cccnc3)nc2c1)c1ccc2c(c1)OCCO2 | 2.5 | -0.8 | 9.7 | 33.1* | 2.8
CCCc1cc(=O)[nH]c(SCC(=O)N2N=C(c3ccc(Cl)cc3)CC2c2ccco2)n1 (configuration not stated) | 0.6 | -0.6 | -9.3 | 35.3* | 49.5*
O=C(O)c1c(C(=O)N2N=C3/C(=C/c4ccccc4)CCCC3C2c2ccccc2)cccc1[N+](=O)[O-] (configuration not stated) | 1.8 | -4.9 | -11.6 | 5.5 | /
Cc1c(/C=N/NC(=O)CNc2ccccc2)c2ccccn2c1C(=O)c1ccc(Cl)cc1 | -3.2 | 3.8 | -23.6 | 35.7* | 17.0
C[n+]1cc(C(O)(c2ccccc2)c2ccccc2)n2ccccc21 | 0.6 | 0.7 | / | / | /
NS(=O)(=O)c1ccc(N/N=C/c2cn(-c3ccccc3)nc2-c2cccs2)c([N+](=O)[O-])c1 | -3.6 | 0.7 | -21.1 | 36.3* | -5.8
Cc1ccc(Nc2nc(Nc3ccc(C)cc3)nc(SC3=NCCS3)n2)cc1 | 1.5 | -0.3 | 2.8 | 30.5* | 51.2*
Nc1c(C(=O)Nc2nc3ccccc3s2)sc2nc(-c3cccs3)ccc12 | / | / | 30.1 | 33.6* | 23.3
Nc1[nH]c(C(=O)c2ccccc2)c(-c2ccccc2)c1C(=O)NCCc1c[nH]c2ccccc12 | 1.2 | -6.5 | / | / | /
Cc1cc(C)c2nc(NNC(=O)c3cc(=O)c4ccccc4o3)sc2c1 | 0.3 | -2.4 | -9.7 | 58.7* | 62.2*
Nc1[nH]c(C(=O)c2ccc(Cl)cc2)c(-c2ccc(Br)cc2)c1C(=O)c1c[nH]c2ccc(F)cc12 | -1.7 | -9.0 | / | / | /
CCC(C)n1c(NC(=O)c2ccccc2)c(C#N)c2nc3ccccc3nc21 (configuration not stated) | 10.8 | 0.8 | 28.3 | 40.8* | 30.9
COc1ccccc1/C=C/C=N/NC(=O)c1cc(-c2ccco2)[nH]n1 | 6.9 | 26.6 | 4.8 | 42.9* | 54.0*
COc1ccc(C2C=C(C34CC5CC(CC(C5)C3)C4)NC(=S)N2)cc1OC (configuration not stated) | -7.5 | -4.8 | 7.3 | 28.9* | 31.3
SMILES | NPR2 activator | NPR1 activator | Neddylation inh | NadD inh | NadD conf
COc1ccc(-c2cn3cccnc3n2)cc1NC(=O)C1CC1 | 5.3 | 2.2 | 26.4 | -1.9 | /
COc1ccc(/C=N\NS(=O)(=O)c2ccc(Br)cc2)cc1COc1ccccc1[N+](=O)[O-] | -3.5 | -0.1 | 1.4 | 45.6* | 26.8
Nc1c(C(=O)O)sc2nc(-c3ccccc3)cc(-c3ccc(F)cc3)c12 | -1.4 | -6.7 | -14.2 | 35.0* | 26.3
COC(=O)[C@]12C[C@H](CC(=O)NCCC(C)C)C(=O)N(Cc3ccc4c(c3)OCO4)C1=C[C@H](C(C)(C)C)O[C@@H]2C | -12.2 | -5.5 | / | / | /
CN(C)c1ccc(/C=N/NC(=O)c2nnn(-c3nonc3N)c2CN(C)c2ccccc2)cc1 | 6.5 | -0.8 | / | 37.4* | 37.6
O=C(O)COc1ccc(/C=N/NC(=O)c2cn(-c3ccccc3)nc2-c2ccccc2)cc1 | 1.3 | 1.1 | -2.8 | 6.0 | /
Cc1ccc(C)c2nc(N3CCCC3)c(C#N)cc12 | 0.5 | -12.8 | / | 31.8* | 10.9
Cc1ccc2ncccc2c1 | -4.1 | -0.3 | -3.9 | 6.1 | /
COC(=O)C1=C(C)NC(=S)NC1c1ccc(Br)cc1 (configuration not stated) | -2.4 | 3.5 | / | / | /
O=C1CC(c2ccco2)CC(O)=C1C=NCC1CCNCC1 (configuration not stated) | 7.2 | -3.1 | 4.0 | 34.4* | 6.2
C[C@H]1[C@H](NC(=O)c2cccc(C(F)(F)F)c2)CC[C@@]23CCCN2C(=O)CCC[C@@H]13 | -3.3 | -0.8 | / | / | /
Cc1ccccc1CN1CCCCC(NC(=O)c2ccc(-c3ccccc3)cc2)C1=O (configuration not stated) | 6.1 | 4.7 | / | / | /
Fc1ccc(-c2cc3nc4c(c(N5CCOCC5)n3n2)CCCC4)cc1 | -9.4 | -1.9 | / | 5.6 | /
O=C(NC1CCCCN(Cc2cccc(C(F)(F)F)c2)C1=O)c1ccc(-c2ccccc2)cc1 (configuration not stated) | 0.3 | -1.6 | / | / | /
Oc1ccc(C[C@H]2CNC(=S)N2CC2CCCN2C[C@H](Cc2ccc(O)cc2)N2C[C@H](Cc3ccccc3)N(CC3CCCCC3)C2=S)cc1 (some centres not stated) | 0.4 | 2.9 | -8.5 | 50.5* | 54.9*
O=c1[nH]c(CN2CCc3ccccc32)nc2scc(-c3cccs3)c12 | -4.2 | -9.3 | -5.0 | 42.3* | 13.5
